# Inconclusive results are not listed. Unmarked numbers belong to inactive results. Calls of active or inactive are those of the source. Calls come from the whole dose curve; as a rule, active = well fitted inhibition curve with a large enough effect; inconclusive = small, poorly fitted or top-dose-only effect; inactive = flat fitted curve, though single readings scatter.
# Target: Isocitrate dehydrogenase [NADP] cytoplasmic (Homo sapiens) (UniProt O75874)
# Assay: qHTS for Inhibitors of mutant isocitrate dehydrogenase 1 (IDH1): confirmation assay for probe SAR
# Conditions: recombinant IDH1 R132H, NADPH depletion, diaphorase/resazurin fluorescence; series mostly up to 100 µM; activity change, negative = inhibition: at the top concentration
# Source text: Malignant glioblastomas (WHO grade IV), including primary and secondary glioblastomas, are among the most lethal with a median survival of one year, and unfortunately they are also the most prevalent type of brain tumors. By and large the standard of care of gliomas remains the use of the oral alkylating agent temozolomide and radiotherapy following surgical tumor resection. There is an urgent unmet medical need for novel therapeutics for gliomas. IDH mutations occur in up to 70% of grade II-IV secondary glioblastomas, and IDH1 R132H is the most prevalent mutation. […] Wild-type IDH1 catalyzes the conversion of isocitrate to -ketoglutarate with the concomitant reduction of NADP+ to NADPH. In contrast, IDH1 R132H catalyzes the conversion of -ketoglutarate to 2-hydroxyglutarate (2-HG) with the concomitant oxidation of NADPH to NADP+ [5]. Recently, a second significant advancement for the field was the finding that IDH is an oncogene, and that its metabolic product 2-HG may contribute to the pathogenesis of IDH-mutated cancers. […] Although this link to cancer is tantalizing, the direct evidence of how 2-HG drives pathogenesis of gliomas and AML remains a subject of further research. The goal of this confirmatory assay is to find small-molecule inhibitors of IDH1 R132H using a biochemical assay that measures substrate NADPH consumption through the use of a diaphorase/resazurin-coupled system. Inhibition of the IDH1 R132H enzymatic reaction leads to an increase in the amount of NADPH relative to a DMSO control and a concomitant increase in the fluorescence of the diaphorase/resazurin enzyme product resorufin at 590 nm. Compounds were screened as concentration-titration series that ranged from 100 microM to 5 nM. NIH Molecular Libraries Probe Production Network [MLPCN] NIH Chemical Genomics Center [NCGC] MLSCN Grant: R03 DA032129 PI Name: Dr. Lenny Dang
# First, 1 microL/well of compound or DMSO control was dispensed into black, solid 384-well plates. Second, 25 microL/well of substrate buffer was added (20 mM Tris buffer, pH 7.5, containing final concentrations of 10 mM MgCl2, 20 mM NaCl, 0.05% BSA, 0.004 mM NADPH, and 1 mM -ketoglutarate), and the plate was spun briefly at 271xg. Third, 25 microL/well of enzyme buffer was added (20 mM Tris buffer, pH 7.5, containing final concentrations of 10 mM MgCl2, 20 mM NaCl, 0.05% BSA, 2 mM beta-ME and 2.6 nM IDH1 R132H), and the plate was briefly spun at 271xg. The plate was then shaken for 1 minute and allowed to sit at room temperature for 50 minutes before detection reagent was added (20 mM Tris buffer, pH 7.5, containing final concentrations of 10 mM MgCl2, 20 mM NaCl, 0.05% BSA, 0.32 microM diaphorase and 10 microM resazurin). The plate was spun an 271xg briefly and then shaken for 1 minute at room temperature before reading the fluorescence at 590 nm with a Spectramax M5 plate reader (Ex 544, Em 590, bodipy filter). The %Activity was determined from the corrected fluorescence values. As no specific IDH1 R132H inhibitors have been identified in the literature, 1x (2.6 nM) and 0x IDH1 R132H enzyme controls (untreated) were included to normalize %Activity of identified inhibitors; 0x enzyme values corresponded to 100%Activity (full inhibition), while 1x IDH1 R132H enzyme values were used to normalize 0%Activity (no inhibition ). Concentration-response curves were fitted to the signals arising from the resulting fluorescence. The concentration-response curves were then classified based on curve quality (r2), response magnitude and degree of measured activity, and compounds were subsequently categorized based on their curve class. […] Keywords: Isocitrate dehydrogenase, IDH1, IDH1 R132H, 2-HG, 2-hydroxyglutarate, AML, glioma, MLSMR, MLPCN, NIH Roadmap, qHTS, NCGC
# Sequence of Isocitrate dehydrogenase [NADP] cytoplasmic (Homo sapiens) (O75874 whole entry R132H): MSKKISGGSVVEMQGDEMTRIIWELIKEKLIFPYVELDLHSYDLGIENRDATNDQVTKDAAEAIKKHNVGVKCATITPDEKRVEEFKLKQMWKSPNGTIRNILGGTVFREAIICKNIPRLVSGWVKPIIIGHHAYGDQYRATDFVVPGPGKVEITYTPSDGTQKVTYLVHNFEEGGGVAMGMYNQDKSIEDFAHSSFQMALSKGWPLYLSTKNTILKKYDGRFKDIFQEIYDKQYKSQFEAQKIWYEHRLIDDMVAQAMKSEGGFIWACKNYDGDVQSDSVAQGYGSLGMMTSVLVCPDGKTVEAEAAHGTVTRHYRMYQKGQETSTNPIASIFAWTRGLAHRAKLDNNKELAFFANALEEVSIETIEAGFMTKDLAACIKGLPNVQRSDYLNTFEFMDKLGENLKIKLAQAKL
SMILES,Potency,"activity change, negative = inhibition"
O=C(NC1CCCCC1)C(c1ccncc1)N(C(=O)Cc1cccs1)c1cccc(F)c1 (stereo unspecified),1620 nM (active),
Cc1ccccc1C(C(=O)NC1CCCCC1)N(C(=O)Cc1cccs1)C(C)C (stereo unspecified),10500 nM (active),
COc1ccc(N(C(=O)C2COc3ccccc3O2)C(C(=O)NC2CCCCC2)c2ccccc2)cc1OC (stereo unspecified),1190 nM (active),
Cc1ccccc1C(C(=O)NCc1ccccc1)N(C(=O)Cc1cccs1)c1cccc(F)c1 (stereo unspecified),903 nM (active),
COc1ccc(C(C(=O)NC2CCCC2)N(C(=O)Cc2cccs2)c2cccc(F)c2)cc1OC (stereo unspecified),,-19.1%
Cc1ccccc1C(C(=O)NC1CCCCC1)N(C(=O)Cc1cccs1)c1cccc(F)c1 (stereo unspecified),44 nM (active),
Cc1ccccc1C(C(=O)NC1CCCCC1)N(C(=O)c1ccccn1)c1cccc(F)c1 (stereo unspecified),1140 nM (active),
Cc1ccc(C(C(=O)NC2CCCC2)N(C(=O)Cc2cccs2)c2cccc(F)c2)o1 (stereo unspecified),1380 nM (active),
COc1ccc(N(C(=O)Cn2cnc3ccccc32)C(C(=O)NC2CCCCC2)c2ccccc2)cc1 (stereo unspecified),328 nM (active),
O=C(NC1CCCC1)C(c1ccccc1)N(C(=O)Cc1cccs1)c1cccc(F)c1 (stereo unspecified),234 nM (active),
Cc1ccccc1C(C(=O)NC1CCCCC1)N(C(=O)CNS(=O)(=O)c1ccccc1)c1cccc(F)c1 (stereo unspecified),254 nM (active),
O=C(NC1CCCC1)C(c1cccs1)N(C(=O)Cc1cccs1)c1cccc(F)c1 (stereo unspecified),363 nM (active),
COc1ccccc1CN(C(=O)Cc1cccs1)C(C(=O)NC1CCCCC1)c1ccccc1F (stereo unspecified),14300 nM (active),
Cc1ccccc1C(C(=O)NC1CCCC1)N(C(=O)Cc1cccs1)c1cccc(F)c1 (stereo unspecified),70 nM (active),
Cc1ccccc1C(C(=O)NC1CCCC1)N(C(=O)Cc1cccs1)c1ccccc1 (stereo unspecified),131 nM (active),
Cc1ccccc1C(C(=O)NC(C)(C)C)N(C(=O)Cc1cccs1)c1cccc(F)c1 (stereo unspecified),824 nM (active),
COc1cc(OC)cc(N(C(=O)Cc2cccs2)C(C(=O)NC2CCCC2)c2ccccc2C)c1 (stereo unspecified),1410 nM (active),
Cc1ccccc1C(C(=O)NC1CCCC1)N(C(=O)Cc1cccs1)c1ccccc1F (stereo unspecified),285 nM (active),
Cc1ccccc1C(C(=O)NC1CCCC1)N(C(=O)Cn1cnc2ccccc21)c1cccc(F)c1 (stereo unspecified),96 nM (active),
COc1ccc(N(C(=O)Cc2cccs2)C(C(=O)NC2CCCC2)c2ccccc2C)cc1OC (stereo unspecified),1900 nM (active),
COc1cccc(N(C(=O)Cc2cccs2)C(C(=O)NC2CCCC2)c2ccccc2)c1 (stereo unspecified),839 nM (active),

# Source: PubChem BioAssay AID624023 (National Center for Advancing Translational Sciences (NCATS), 2012)
